# According to publication PMC5540273 (PLoS ONE, 2017):
# What was measured:
# Settings in all cases: concentration: 1 μM, replicates: in singlicate; n = 1
# [1] = system: TTK
# [2] = system: TXK
# [3] = system: TYK2(JH1domain-catalytic)
# [4] = system: TYK2(JH2domain-pseudokinase)
# [5] = system: TYRO3
# [6] = system: ULK1
# [7] = system: ULK2
# [8] = system: ULK3
# [9] = system: T1, VEGFR2
# T1 construct: gene KDR
# [10] = system: T2, VPS34
# T2 construct: gene PIK3C3
# [11] = system: VRK2
# [12] = system: WEE1
# [13] = system: WEE2
# [14] = system: WNK1
# [15] = system: WNK2
# [16] = system: WNK3
# [17] = system: WNK4
# [18] = system: T3, YANK1
# T3 construct: gene STK32A
# [19] = system: T4, YANK2
# T4 construct: gene STK32B
# [20] = system: T5, YANK3
# T5 construct: gene STK32C
# 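Note: KINOMEscan kinase panel screen.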
Compound,%Inh [1] [%],%Inh [2] [%],%Inh [3] [%],%Inh [4] [%],%Inh [5] [%],%Inh [6] [%],%Inh [7] [%],%Inh [8] [%],%Inh [9] [%],%Inh [10] [%],%Inh [11] [%],%Inh [12] [%],%Inh [13] [%],%Inh [14] [%],%Inh [15] [%],%Inh [16] [%],%Inh [17] [%],%Inh [18] [%],%Inh [19] [%],%Inh [20] [%]
Cc1c(Cn2ccn3c(=O)cc(N4CCOCC4)nc23)cccc1C(F)(F)F [GSK2289044],1,0,0,0,0,7,0,0,1,95.1,0,0,0,0,0,14,0,9,1,31
O=c1cc(N2CCOCC2)nc2n(Cc3cccc(Cl)c3Cl)ccn12 [GSK2286295],0,19,4,0,0,12,0,0,0,97,0,3,0,0,0,0,0,16,2,0
COc1ccc(CNC(=O)NC2CCN(c3ccnc(Nc4cc(OC)c(OC)c(OC)c4)n3)C2)cc1 (stereo not drawn) [GSK1379748],0,8,48,31,0,0,0,86,4,7,14,5,0,7,30,30,52,0,0,0
O=C(Nc1n[nH]c2cc(-c3cccc(F)c3F)ccc12)C1CC1 [SB-733894],1,0,1,0,0,0,51,4,20,0,0,0,0,0,0,0,0,0,0,0
COC(=O)c1c(-c2ccccc2)c2cc(OC)ccc2c(=O)n1Cc1ccccc1,14,12,7,0,0,1,0,0,7,0,0,0,9,0,0,0,0,0,4,0
Cc1cccc(-c2nc(-c3ccc(S(C)(=O)=O)cc3)sc2-c2ccnc(NCCc3ccccc3)c2)c1,10,6,0,18,0,0,8,0,0,82,0,0,9,0,0,0,0,0,13,14
Cl.NC(=O)c1cccc(Nc2nccc(Nc3ccc(Oc4cccc(Cl)c4)c(Cl)c3)n2)c1 [GW659008],29,0,39,18,10,6,0,0,0,9,0,0,12,0,0,15,0,3,2,28
Cl.O=C(Nc1cccc(-c2nn3ncccc3c2-c2ccnc(Nc3cccnc3)n2)c1)c1c(F)cccc1F [GSK312879],0,1,12,19,0,34,0,5,0,0,10,0,0,13,7,10,0,7,10,32
Cc1ccc(C(=O)Nc2ccc(Nc3ccnc4cc(-c5ccccn5)ccc34)cc2O)cc1.Cl [GW440146],0,5,28,19,0,0,0,3,13,0,0,39,0,10,8,36,39,0,14,30
COc1ccc(Nc2nccc(-c3cccc(NC(=O)c4cc5cc(F)ccc5[nH]4)c3)n2)cc1 [GSK1229782],13,17,41,47,23,16,0,23,4,33,27,33,16,11,12,31,59,3,0,30
CC(C)(C)c1ccc(C(=O)Nc2cn3cc(-c4cccnc4)ccc3n2)cc1,9,18,0,19,11,0,14,33,0,12,0,0,0,0,36,0,26,3,0,20
C[C@@H]1CCCCN1c1cc(-c2ccc3c(N)n[nH]c3c2)nc(N)n1 [GSK2258759],0,0,0,3,0,0,0,0,0,0,0,0,13,0,6,16,39,3,0,0
Cc1ccccc1-n1cnc2c(N)ncnc21 [SKF-97510],0,0,0,0,25,0,0,0,0,0,0,1,0,0,0,0,0,0,0,0
O=C(Nc1n[nH]c2nc(-c3nccs3)c(Br)cc12)C1CCCC1 [SB-742609],13,27,18,31,0,5,0,18,0,0,34,0,1,10,0,19,0,4,0,28
COc1ccccc1CNC(=O)c1cc(C(=O)c2ccccc2C)c[nH]1 [GSK364507],0,27,5,21,15,4,0,9,0,1,0,9,12,10,12,25,32,10,0,23
COc1ccc(Nc2nccc(NCCNC(=O)Nc3ccccc3F)n2)cc1 [GSK1379901],0,24,26,28,0,0,0,37,0,0,0,13,0,11,0,29,37,0,0,0
Cl.c1ccc(-c2n[nH]cc2-c2ccnc(-c3ccc(CN4CCOCC4)cc3)c2)nc1 [GW776245],31,7,0,0,0,0,0,20,0,0,0,16,0,0,0,0,0,0,0,0
Nc1nc(-c2nccs2)c(-c2ccnc3ccccc23)s1 [GW693542],14,5,0,9,18,8,0,0,0,0,0,22,9,20,28,35,28,9,3,0
COc1cc2ncnc(Nc3ccc4nc(-c5ccccc5)[nH]c4c3)c2cc1OC.Cl [GW282450],30,0,9,10,0,1,0,2,27,7,0,0,0,10,16,6,0,2,0,9
NC(=O)c1nnc2ccccc2c1N,12,4,44,38,2,24,0,29,16,20,4,9,20,8,0,0,9,23,0,0
CN1C(=O)C(Nc2ccc(Cl)c(C(=O)O)c2)=C(c2ccc(Cl)cc2)C1=O [SB-404290],22,0,0,0,0,2,2,24,6,28,0,0,21,0,0,5,16,0,0,0
